Experimental data: the supplement of paper PMC10849652
Targets with a hit are over-represented here; the source holds about 7,900 in all. About 0.6% of all pairs of compound and target were hits.

Compound: c1cn2cc(-c3ccc4cn[nH]c4c3)nc(Nc3ccc(N4CCOCC4)cc3)c2n1 [entospletinib]
Experiment: log2 fold change, soluble protein after heating vs DMSO (PISA); higher = thermal stabilisation; K562 cells, 10 uM, 30 min; active = over 0.2 and 3.5 SD of the protein, either way, in both replicates (recomputed)
Procedure, shortened: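 K562 cells at 2×10^6 cells/mL were given 10 μM compound for 30 min. Aliquots then went through 3 min of heating across 48°C-58°C, were pooled, and were extracted in PBS with 0.5% NP-40 at 4°C, and the supernatant after 21,000xg for 90 min was quantified by TMTpro 16plex LC-MS/MS with channel sums equalised. Thermal stability relative to control samples, from duplicates, is given as log2 fold change.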

UniProt Q8NDX5, sequence (Q8NDX5 whole entry, looked up): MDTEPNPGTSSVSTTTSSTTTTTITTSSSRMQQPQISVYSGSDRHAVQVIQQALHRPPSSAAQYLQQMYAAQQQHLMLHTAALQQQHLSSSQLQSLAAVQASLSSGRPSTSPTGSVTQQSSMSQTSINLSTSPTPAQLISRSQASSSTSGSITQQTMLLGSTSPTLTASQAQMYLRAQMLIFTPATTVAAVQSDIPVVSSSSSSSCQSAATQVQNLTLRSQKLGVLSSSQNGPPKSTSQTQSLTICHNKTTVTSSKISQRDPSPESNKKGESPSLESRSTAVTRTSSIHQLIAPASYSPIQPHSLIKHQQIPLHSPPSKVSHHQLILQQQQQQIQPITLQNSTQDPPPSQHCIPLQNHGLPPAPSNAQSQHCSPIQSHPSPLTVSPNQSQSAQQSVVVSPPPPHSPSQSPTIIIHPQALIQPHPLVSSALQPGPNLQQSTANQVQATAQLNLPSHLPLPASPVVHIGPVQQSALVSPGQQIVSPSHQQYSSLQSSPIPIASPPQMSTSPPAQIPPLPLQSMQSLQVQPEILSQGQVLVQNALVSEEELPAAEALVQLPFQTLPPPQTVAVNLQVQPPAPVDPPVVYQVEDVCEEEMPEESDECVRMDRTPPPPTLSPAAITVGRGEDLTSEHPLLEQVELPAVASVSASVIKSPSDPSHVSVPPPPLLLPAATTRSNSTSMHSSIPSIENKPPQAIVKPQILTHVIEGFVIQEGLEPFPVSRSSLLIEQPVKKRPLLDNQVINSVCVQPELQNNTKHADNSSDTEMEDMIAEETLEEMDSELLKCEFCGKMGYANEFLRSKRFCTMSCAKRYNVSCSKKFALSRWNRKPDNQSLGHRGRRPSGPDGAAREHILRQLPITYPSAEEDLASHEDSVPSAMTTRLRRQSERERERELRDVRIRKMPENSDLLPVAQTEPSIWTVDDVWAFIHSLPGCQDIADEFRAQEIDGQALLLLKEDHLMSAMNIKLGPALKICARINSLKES
UniProt Q9UPN7, sequence (Q9UPN7 whole entry, looked up): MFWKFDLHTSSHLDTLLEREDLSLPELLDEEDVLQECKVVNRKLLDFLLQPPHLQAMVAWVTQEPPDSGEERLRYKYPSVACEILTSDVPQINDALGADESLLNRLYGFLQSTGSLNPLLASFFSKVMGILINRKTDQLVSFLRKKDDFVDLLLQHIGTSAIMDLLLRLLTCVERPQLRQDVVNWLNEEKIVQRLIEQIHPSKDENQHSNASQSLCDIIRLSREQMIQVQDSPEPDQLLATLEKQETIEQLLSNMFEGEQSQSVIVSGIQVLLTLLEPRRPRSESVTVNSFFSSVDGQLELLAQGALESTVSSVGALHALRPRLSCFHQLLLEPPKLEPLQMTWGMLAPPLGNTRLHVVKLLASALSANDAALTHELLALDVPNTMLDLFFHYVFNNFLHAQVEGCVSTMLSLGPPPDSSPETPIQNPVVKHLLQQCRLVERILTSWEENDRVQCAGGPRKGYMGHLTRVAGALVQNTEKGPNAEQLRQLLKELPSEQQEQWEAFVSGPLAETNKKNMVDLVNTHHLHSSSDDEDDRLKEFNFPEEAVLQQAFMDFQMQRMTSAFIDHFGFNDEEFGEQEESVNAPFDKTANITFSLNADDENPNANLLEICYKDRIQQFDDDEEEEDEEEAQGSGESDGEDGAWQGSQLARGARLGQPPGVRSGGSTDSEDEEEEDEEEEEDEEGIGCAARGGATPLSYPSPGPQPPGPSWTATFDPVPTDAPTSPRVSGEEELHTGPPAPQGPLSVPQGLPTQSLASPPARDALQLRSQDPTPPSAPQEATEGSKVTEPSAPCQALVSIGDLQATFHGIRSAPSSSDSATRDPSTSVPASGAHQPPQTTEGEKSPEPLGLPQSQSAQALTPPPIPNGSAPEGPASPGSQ
UniProt Q8WUA2, sequence (Q8WUA2 whole entry, looked up): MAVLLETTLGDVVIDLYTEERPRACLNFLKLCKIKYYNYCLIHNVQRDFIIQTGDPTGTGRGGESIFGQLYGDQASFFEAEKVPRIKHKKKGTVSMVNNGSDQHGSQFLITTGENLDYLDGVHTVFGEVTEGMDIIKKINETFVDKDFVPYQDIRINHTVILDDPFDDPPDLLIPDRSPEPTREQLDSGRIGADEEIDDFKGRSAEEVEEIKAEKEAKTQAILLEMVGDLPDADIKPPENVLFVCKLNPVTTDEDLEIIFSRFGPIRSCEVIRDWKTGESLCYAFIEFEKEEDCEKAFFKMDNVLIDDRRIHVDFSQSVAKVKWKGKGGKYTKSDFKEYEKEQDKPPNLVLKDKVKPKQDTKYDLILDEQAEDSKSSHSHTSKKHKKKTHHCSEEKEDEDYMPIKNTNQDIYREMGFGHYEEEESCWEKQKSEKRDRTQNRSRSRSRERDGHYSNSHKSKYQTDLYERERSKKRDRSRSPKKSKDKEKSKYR
UniProt Q8TCG2, sequence (Q8TCG2 whole entry, looked up): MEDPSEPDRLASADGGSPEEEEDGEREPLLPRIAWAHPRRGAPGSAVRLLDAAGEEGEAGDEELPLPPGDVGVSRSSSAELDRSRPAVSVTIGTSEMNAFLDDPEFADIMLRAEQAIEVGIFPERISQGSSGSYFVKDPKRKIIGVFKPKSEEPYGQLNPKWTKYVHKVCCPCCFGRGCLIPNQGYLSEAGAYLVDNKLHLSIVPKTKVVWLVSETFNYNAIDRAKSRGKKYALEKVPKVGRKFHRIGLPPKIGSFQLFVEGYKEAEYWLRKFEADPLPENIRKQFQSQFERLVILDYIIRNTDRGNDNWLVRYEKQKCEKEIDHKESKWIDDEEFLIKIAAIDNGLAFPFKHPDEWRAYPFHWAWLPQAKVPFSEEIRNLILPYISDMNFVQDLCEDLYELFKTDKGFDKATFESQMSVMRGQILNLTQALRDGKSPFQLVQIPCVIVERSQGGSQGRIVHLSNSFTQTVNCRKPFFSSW
UniProt Q01970, sequence (Q01970 whole entry, looked up): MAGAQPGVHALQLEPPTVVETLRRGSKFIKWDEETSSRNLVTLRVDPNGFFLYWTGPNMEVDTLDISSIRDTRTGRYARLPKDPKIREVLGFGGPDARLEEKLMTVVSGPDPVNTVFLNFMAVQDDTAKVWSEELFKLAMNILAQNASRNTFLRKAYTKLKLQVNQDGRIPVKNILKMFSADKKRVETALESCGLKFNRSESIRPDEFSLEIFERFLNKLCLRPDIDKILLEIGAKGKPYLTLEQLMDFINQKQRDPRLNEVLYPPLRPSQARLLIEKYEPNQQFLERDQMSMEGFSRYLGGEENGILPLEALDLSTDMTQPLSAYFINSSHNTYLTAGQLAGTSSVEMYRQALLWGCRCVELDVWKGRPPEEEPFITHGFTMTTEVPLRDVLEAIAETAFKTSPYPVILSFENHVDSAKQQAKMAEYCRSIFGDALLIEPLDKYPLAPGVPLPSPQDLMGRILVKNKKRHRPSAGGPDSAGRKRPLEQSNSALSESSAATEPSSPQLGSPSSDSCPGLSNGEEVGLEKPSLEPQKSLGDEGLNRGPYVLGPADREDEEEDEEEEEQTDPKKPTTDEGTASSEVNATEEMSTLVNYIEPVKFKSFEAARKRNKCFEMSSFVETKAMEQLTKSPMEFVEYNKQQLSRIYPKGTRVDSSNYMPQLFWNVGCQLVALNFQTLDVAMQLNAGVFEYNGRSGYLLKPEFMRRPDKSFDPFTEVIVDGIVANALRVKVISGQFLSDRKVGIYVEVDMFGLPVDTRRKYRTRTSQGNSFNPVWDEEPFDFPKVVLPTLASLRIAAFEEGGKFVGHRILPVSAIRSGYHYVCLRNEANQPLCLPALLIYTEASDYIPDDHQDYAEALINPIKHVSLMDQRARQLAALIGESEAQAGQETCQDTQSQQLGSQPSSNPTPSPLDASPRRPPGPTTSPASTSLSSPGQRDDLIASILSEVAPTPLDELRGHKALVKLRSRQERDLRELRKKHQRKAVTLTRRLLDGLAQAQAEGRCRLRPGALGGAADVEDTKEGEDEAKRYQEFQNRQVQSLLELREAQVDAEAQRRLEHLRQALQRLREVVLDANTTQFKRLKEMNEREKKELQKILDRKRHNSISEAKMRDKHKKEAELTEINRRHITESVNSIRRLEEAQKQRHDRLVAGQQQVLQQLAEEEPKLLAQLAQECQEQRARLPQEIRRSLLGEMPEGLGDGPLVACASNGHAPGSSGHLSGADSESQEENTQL
UniProt Q8WUM4, sequence (Q8WUM4 whole entry, looked up): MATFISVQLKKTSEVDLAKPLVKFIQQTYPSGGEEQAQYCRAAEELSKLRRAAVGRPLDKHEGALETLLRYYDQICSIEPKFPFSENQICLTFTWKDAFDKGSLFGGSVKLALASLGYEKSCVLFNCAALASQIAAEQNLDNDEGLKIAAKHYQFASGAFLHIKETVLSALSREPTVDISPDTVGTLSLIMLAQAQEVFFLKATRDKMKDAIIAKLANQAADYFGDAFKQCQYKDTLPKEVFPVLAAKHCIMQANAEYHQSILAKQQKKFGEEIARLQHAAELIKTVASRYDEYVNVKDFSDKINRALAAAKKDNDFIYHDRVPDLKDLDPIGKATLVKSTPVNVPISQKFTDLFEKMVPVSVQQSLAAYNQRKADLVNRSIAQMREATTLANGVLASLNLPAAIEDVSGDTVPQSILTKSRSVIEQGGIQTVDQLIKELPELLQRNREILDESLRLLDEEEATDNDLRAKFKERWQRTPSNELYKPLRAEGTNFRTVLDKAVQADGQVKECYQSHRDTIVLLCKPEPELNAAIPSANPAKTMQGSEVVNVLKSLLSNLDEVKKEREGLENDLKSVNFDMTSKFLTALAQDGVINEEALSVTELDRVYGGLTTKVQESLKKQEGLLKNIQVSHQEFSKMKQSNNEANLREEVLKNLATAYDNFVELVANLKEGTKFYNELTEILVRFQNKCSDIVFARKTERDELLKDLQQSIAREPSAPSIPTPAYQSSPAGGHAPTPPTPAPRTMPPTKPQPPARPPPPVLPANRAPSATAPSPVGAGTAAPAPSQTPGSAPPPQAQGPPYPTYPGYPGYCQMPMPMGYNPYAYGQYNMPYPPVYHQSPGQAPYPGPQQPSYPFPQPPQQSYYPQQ

log2 fold change, inactive:
PPP1R14A (UniProt Q96A00) 0
PDPK1 (UniProt O15530) -0.037
PPP6R1 (UniProt Q9UPN7) 0.033
PSMD8 (UniProt P48556) 0.012
PSMA3 (UniProt H0YJ03) -0.059
PNPLA8 (UniProt Q9NP80) -0.015
PDCD6IP (UniProt Q8WUM4) 0.023
PHC3 isoform 7 (UniProt Q8NDX5) -0.215
PI4K2B (UniProt Q8TCG2) -0.005
PLCB3 (UniProt Q01970) 0.028
PPP1R35 (UniProt Q8TAP8) -0.04
PSMC6 (UniProt P62333) 0.01
PSMB4 (UniProt P28070) -0.009
PPIL4 (UniProt Q8WUA2) 0.035
PRKCQ (UniProt Q04759) 0.017
